Assay outcomes from PubChem.
Sampled rows, rich in hits. Any-hit rate of the full collection: about 7.1%.
ATXN2 expr inh – Primary qHTS for Inhibitors of ATXN expression | HEK-293 ATXN2-luciferase reporter, luminescence, 24 h | Potency, µM (titrated, usually from 57 µM), without a hit: top-dose activity change, negative = inhibition, hits mostly inhibitors | hit rate 0.72% among 360,000; also: potency is read from the fitted curve at half-maximal effect; % is scaled to controls: 0 for no effect and ±100 for the full control effect; nearly all actives have a fitted effect of over 55% in size
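ATXN2-luciferase reporter cells (luciferase flanked by upstream and downstream ATXN2 gene portions) were treated 24 h at 37 °C with compounds at up to 57 uM. SteadyGlo luminescence gave expression; GF-AFC fluorescence gave viability.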
MCF10A rereplic – A quantitative high throughput screen for small molecules that induce DNA re-replication in MCF 10a normal breast cells. MCF 10A DNA re-replication, Hoechst nuclear intensity, 48 h. hit rate 2.9% among 350,000. Potency, µM (doses to about 46.1 µM), for inactives: at the top dose activity, positive = re-replication, most hits filed as activators. AID 624296, 2012; also: potency is read from the fitted curve at half-maximal effect; % of control where 0% means no effect; nearly all actives have a fitted effect of over 50% in size
SW480 rereplic – A quantitative high throughput screen for small molecules that induce DNA re-replication in SW480 colon adenocarcinoma cells; Potency, µM (top dose mostly 46.1 µM), for the others: at the top dose re-replication activation, most hits filed as activators; hit rate 1.8% among 340,000; SW480 DNA re-replication, Hoechst DNA content imaging, 48 h; also: potency is read from the fitted curve at half-maximal effect; % of control where 0% means no effect; nearly all actives have a fitted effect of over 55% in size
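250 cells/well; 23 nL cpd via pin tool; 48 hr, 37 C, 5% CO2; Hoechst 40 min; imager read of total nuclear intensity, ex 405/em 500-530 nm.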
ATXN viability – Viability Counterscreen for Primary qHTS for Inhibitors of ATXN expression. AID 651635, 2014. S2 cells (HEK-293 line with an ATXN2-luciferase reporter) viability, CellTiter-Fluor protease fluorescence, 24 h. Potency, µM (series often up to 56.7 µM), most hits filed as cytotoxic. hit rate 0.49% among 400,000; also: potency is read from the fitted curve at half-maximal effect; nearly all actives have a fitted effect of over 40% in size
PINK1 modulator – A Quantitative High throughput Screen to Identify Chemical Modulators of PINK1 Expression; PINK1 immunofluorescence, high-content cytometry, 24 h; Potency, µM (top dose mostly 76.6 µM), inactives show at the highest dose activation (PINK1 increase), most hits filed as activators; hit rate 0.2% among 410,000; AID 624263, 2012; active = well fitted activation curve with a large enough effect; inconclusive = small, poorly fitted or top-dose-only effect; cell line not stated here; also: potency is read from the fitted curve at half-maximal effect; % of control where 0% means no effect; nearly all actives have a fitted effect of over 65% in size
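Decision-based qHTS: stable cells, 24 h exposure to five compound concentrations, CCCP as control. Fixed cells stained for PINK1 plus nuclear, mitochondrial and cell markers, cytometer read.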
IL-1B inflam inh – qHTS for Inhibitors of Inflammasome Signaling: IL-1-beta AlphaLISA Primary Screen. AID 743279, 2014. THP-1 LPS/ATP IL-1B secretion, AlphaLISA, 16 h; active compounds read low. activity change, % at 57.5 µM. hit rate 4.7% among 360,000; in the data active = activity change below about -50%; inconclusive = mostly about -30% to -49%; also: % is scaled to controls: 0 for no effect and ±100 for the full control effect
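THP-1 cells pretreated 1 hr with compounds (up to 57.5 uM final), then stimulated with LPS (250 ng/mL final) plus ATP (1.25 mM final); secreted IL-1B measured by AlphaLISA after 16 hr, decreased signal indicating inhibition.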
Active calls of the source: *; i = inactive; ? = inconclusive; . = not tested or not shown; [ ] = remark or other dose. Unless noted, calls follow the shape of the dose curve; as a rule, active = well fitted curve in the direction sought with a large enough effect; inconclusive = small, poorly fitted or top-dose-only effect, or another doubt; inactive = no such curve, though single readings can be large; an effect the other way counts as inactive or inconclusive.

SMILES	ATXN2 expr inh	MCF10A rereplic	SW480 rereplic	ATXN viability	PINK1 modulator	IL-1B inflam inh
O=C1Nc2ccc([N+](=O)[O-])cc2OC1CCN1CCN(Cc2ccccc2)CC1 (centres undefined)	-20%[2.22 µM]	-25%	1%	?	0%	-1
CCC(C(=O)N1CCN(c2ccccc2F)CC1)n1nc(C)c2sc3ccccc3c2c1=O (centres undefined)	.	.	.	.	2%	.
CCC(C)Sc1cccc(-c2nc3cc(C)ccn3c2NCc2ccccc2)c1 (centres undefined)	?	?	?	?	?	-73*
O=C(Cn1nnc(-c2ccccc2)n1)N/N=C/c1cccc([N+](=O)[O-])c1O	2%	7%	?	i	3%	124
N#CC1(C#N)CC(C=O)=C(N)C1(C#N)CC(=O)C12CC3CC(CC(C3)C1)C2 (centres undefined)	?	18µM*	?	?	6%	-102*
Cc1csc(-c2nnc(Nc3ccc(Oc4ncccc4-c4ccnc(N)n4)cc3)c3ccccc23)c1	12µM*	.	.	.	.	.
O=C1OCCN1c1ccccc1	2%	-3%	0%	i	-1%	2
CCN(CC)c1ccc(NC(=O)c2ccc(S(=O)(=O)N3CCOCC3)cc2)cc1	-3%	?	8%	i	2%	-51*
Cc1ccc(NC(=O)COc2ccc(Cl)cc2Cl)cc1S(=O)(=O)N1CCOCC1	-8%	11%	-1%	i	8%	-57*
CN(CCOc1ccc(Br)cc1)C(=O)CNC(=O)c1ccc2ccccc2c1	-38%	?	10%	i	1%	-91*
Cc1cc2oc(=O)c(CC(=O)NCCCN(C)C)c(C)c2c2occ(C(C)(C)C)c12	-28%	?	9.2µM*	22µM*	-4%	-98*
Cc1sc(C(C2C(=O)CC(C)(C)CC2=O)C2C(=O)CC(C)(C)CC2=O)cc1[N+](=O)[O-]	.	?	13%	?	2%	-94*
Cc1ccc(Nc2nc(NCc3ccccc3)nc3ccsc23)c(C)c1	?	.	.	?	28%	?
COCCCNCCCCOc1ccccc1-c1ccccc1	-7%	3%	?	i	4%	0
Cc1cccc(CN2CCc3nnc(C(C)NC(=O)C4CCOCC4)n3CC2)c1 (centres undefined)	.	.	.	i	3%	.
O=C(N/N=C/c1ccc(O)cc1)Nc1cccc2nsnc12	4%	?	15µM*	.	-3%	-98*
Cc1ccc2nc(NCCN)c3ncc(C)n3c2c1	1.9µM*	.	.	.	.	.
CCOC(=O)c1c(NC(=O)C2COc3ccccc3O2)sc2c1CCN(Cc1ccccc1)C2 (centres undefined)	7%	?	-8%	i	6%	7
Cc1c(C(=O)NCC2COCCO2)cnn1-c1nccc(-c2cccs2)n1 (centres undefined)	.	.	.	i	3%	.
COc1cccc(CCNC(=O)c2cnc3sc(N4CCOCC4)nn3c2=O)c1	4%	.	.	i	0%	.
C=CCSc1nnc(-c2cc3c(-c4ccccc4)nn(C)c3s2)n1C	98%	10%	4%	i	2%	-62*
Cc1cccc(COC[C@H](Cc2ccccc2)N2CCN(C(=O)c3ccc(Cl)c(Cl)c3)CCC2=O)c1	0%	.	.	?	3%	-65*
Oc1c(C(c2ccccc2F)N2CCN(c3ccccc3F)CC2)sc2nc(-c3ccco3)nn12 (centres undefined)	16%	.	.	i	2%	.
CN(C)c1cc[n+](CC(=O)Nc2ccc(Oc3ccccc3)cc2)cc1	?	?	10%	?	2%	-77*
CCOc1cccc(/C=N/Nc2nc(N3CCCC3)nc(N3CCCC3)n2)c1O	.	3%	-3%	i	8%	-108*
SMILES	ATXN2 expr inh	MCF10A rereplic	SW480 rereplic	ATXN viability	PINK1 modulator	IL-1B inflam inh
N#Cc1c(C(F)(F)F)cc(-c2cccs2)nc1SCC(=O)O	.	0%	-3%	i	-1%	0
COc1ccccc1C(=O)Nc1ccc2c(c1)CN(C(=O)CSC)CC2	-6%	12µM*	?	i	5%	-1
CCN1CCc2nc3sc(C(=O)N4CCc5ccccc5C4)c(N)c3cc2C1	-23%	18µM*	3%	i	0%	-73*
O=C(C[n+]1cc(-c2ccccc2)n2c1CCCCC2)c1ccc(Br)cc1	-25%	-8%	-8%	i	0%	-77*
Cc1sc2nc(C3CC3)nc(N3CCN(C(=O)c4ccc(F)cc4)CC3)c2c1C	?	?	?	i	5%	-60*
O=S(=O)(NCC(c1cccs1)S(=O)(=O)c1ccccc1)c1ccccc1 (centres undefined)	.	.	.	.	-1%	.
CC(NC(=O)/C(C#N)=C/c1ccc(Cl)c([N+](=O)[O-])c1)c1ccccc1 (centres undefined)	.	?	-140%	22µM*	-2%	-98*
Cc1cccc(N2CCN(C(=O)c3ccncc3)CC2)c1C	43%	?	12µM*	?	6%	60
COc1ccc(N(CC(=O)Nc2ccc(F)c(Cl)c2)S(=O)(=O)c2c(C)noc2C)cc1	-24%	14%	9%	i	7%	-54*
CCOc1cc(-c2nc(-c3ccc(-c4ccc(C)cc4)nc3OC)no2)cc(OCC)c1OCC	9%	.	.	i	2%	.
Cc1noc(C)c1S(=O)(=O)N1CCC(C(=O)Nc2ccc(OC(F)(F)F)cc2)CC1	-23%	16µM*	3%	i	2%	15
CCCc1ccc(OCC(=O)Nc2sc3c(c2C(=O)OC)CCCCC3)cc1	.	.	.	.	-1%	.
CCCSc1nsc(NC(=O)Nc2ccc(F)cc2F)n1	.	25%	-10%	.	13µM*	-28
COc1ccc(C(C(=O)NC2CCCC2)N(CCN(C)C)C(=O)c2snc(C(N)=O)c2N)cc1 (centres undefined)	5%	-2%	-8%	i	1%[38.3 µM]	0
Cc1cc(=O)[nH]c(SCCOc2ccc(OC(C)C)cc2)n1	-23%	19%	-9%	i	0%	97
Cc1cc(Nc2ccc(C)c(Cl)c2)n2nc(Cc3ccccc3)nc2n1	-3%	.	.	i	2%	.
NCCNc1ccc(C(=O)N2c3ccccc3Sc3ccccc32)cc1[N+](=O)[O-]	?	?	?	.	-2%	-92*
